# PubChem BioAssay
# Entries with a potency or affinity are not part of this list. Calls of active or inactive are those of the source.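 The calls were made as follows: active = a dose-response fit showing signal loss, with half-maximal concentration no higher than twice the top tested dose; inconclusive = flat fit between 30% and 70% signal loss, or poor fit; inactive = the rest.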
# Experiment: HepG2 cell cytotoxicity, dose response, cytotoxicity control, cherry-picks, set 2 (AID 687002)
# Conditions: HepG2 viability, ATP luminescence (CellTiter-Glo), 48 h; series mostly up to 26 µM
row,SMILES,outcome
1,CN1C(=O)c2cc(NC(=O)Nc3ccc(Cl)cc3)ccc2OC[C@H]2O[C@@H](CC(=O)NCCN3CCCCC3)CC[C@@H]21,inactive
2,CC(C)NC(=O)Nc1ccc2c(c1)C(=O)N([C@@H](C)CO)C[C@H](C)[C@@H](CN(C)Cc1ccc3c(c1)OCO3)OCCCC[C@@H](C)O2,inactive
3,CC1CCCCN1C(=O)CSc1nc(C2CC2)nc2c1cnn2-c1ccccc1 (stereo not given),inactive
4,COc1cccc(S(=O)(=O)N2C[C@@H](O)COC[C@H]3O[C@H](CC(=O)Nc4ccccc4)CC[C@@H]32)c1,inactive
5,COc1ccc(N(CC(=O)NCCSCc2ccc(C)cc2)S(=O)(=O)c2ccccc2)cc1,inactive
6,C[C@@H]1CN([C@@H](C)CO)S(=O)(=O)c2ccc(C#CC3CC3)cc2O[C@H]1CN(C)CC1CCOCC1,inactive
7,C[C@@H](NC(=O)C[C@@H]1CC[C@@H]2[C@H](COC[C@H](O)CN2Cc2cc(F)ccc2F)O1)c1ccccc1,inactive
8,COc1cc(C(=O)Oc2ccccc2N)cc(OC)c1OC,inactive
9,CCCN1CCCC[C@H]1C(=O)Nc1c(C)cccc1C,inactive
10,Cc1noc(C)c1NC(=O)Nc1ccc2c(c1)C(=O)N(C)[C@@H]1CC[C@H](CC(=O)N[C@H]3CCN(Cc4ccccc4)C3)O[C@@H]1CO2,inactive
11,COc1ccccc1CN1CC[C@H]2[C@H](CO)Nc3ccc(C#Cc4ccccc4)cc3[C@H]21,inactive
12,C[C@@H]1CN([C@@H](C)CO)C(=O)c2cc(NS(=O)(=O)c3ccc(F)cc3)ccc2O[C@@H](C)CCCCO[C@H]1CN(C)S(=O)(=O)c1ccc(F)cc1,inactive
13,C[C@@H]1CN([C@@H](C)CO)C(=O)c2cc(NC(=O)Nc3cccc4ccccc34)ccc2O[C@@H]1CN(C)C(=O)Nc1ccccc1,inactive
14,CC(C)NC(=O)Nc1ccc2c(c1)CC(=O)N([C@H](C)CO)C[C@H](C)[C@H](CN(C)S(=O)(=O)c1ccc(Cl)cc1)O2,inactive
15,CC(C)(C)c1ccc(OCC(=O)NC(c2ccccc2)c2ccccc2)cc1,inactive
16,CN1C(=O)c2cc(NC(=O)NC3CCCC3)ccc2OC[C@H]2O[C@@H](CC(=O)NC3CCC3)CC[C@@H]21,inactive
17,C[C@@H]1CN([C@H](C)CO)S(=O)(=O)c2ccc(C#Cc3ccc(F)cc3)cc2O[C@H]1CN(C)C(=O)NC1CCCC1,inactive
18,C[C@@H]1CCCCO[C@H](CN(C)Cc2ccc3c(c2)OCO3)[C@H](C)CN([C@H](C)CO)C(=O)c2cc(NC(=O)Nc3cccc4ccccc34)ccc2O1,inactive
19,C[C@@H]1CN([C@@H](C)CO)S(=O)(=O)c2ccc(C#Cc3ccccn3)cc2O[C@H]1CN(C)Cc1ccccc1,inactive
20,CO[C@H]1CN(C)C(=O)c2cc(NS(=O)(=O)CC(F)(F)F)ccc2OC[C@@H](C)N(Cc2cccnc2)C[C@@H]1C,inactive

row,SMILES,outcome
1,O=C(CN1CCOCC1)N1CC[C@@H]2[C@@H](CO)Nc3ccc(-c4ccccc4F)cc3[C@@H]21,inactive
2,COc1ccccc1C(=O)Nc1ccc2c(c1)C(=O)N(C)C[C@H](OC)[C@@H](C)CN(CC1CC1)[C@@H](C)CO2,inactive
3,O=C(Nc1ccccc1)N1CCCCN2[C@H](CO)[C@@H](c3ccc(C#CC4CC4)cc3)[C@@H]2C1,inactive
4,COc1ccc(C#Cc2ccc3c(c2)O[C@@H](CN(C)C(C)=O)[C@@H](C)CN([C@H](C)CO)S3(=O)=O)cc1,inactive
5,COc1ccc(C(=O)NC(=S)Nc2cccc(Cl)c2N2CCOCC2)cc1[N+](=O)[O-],inactive
6,N#Cc1ccc(-c2ccc3c(c2)[C@H]2[C@H](CCN2C(=O)Cc2ccccc2)[C@@H](CO)N3)cc1,inactive
7,Cc1ccccc1CN(C)C[C@H]1OCc2cn(nn2)CCCC(=O)N([C@@H](C)CO)C[C@H]1C,inactive
8,CCCC#Cc1ccc2c(c1)O[C@H](CN(C)CCC)[C@H](C)CN([C@@H](C)CO)S2(=O)=O,inactive
9,C[C@@H]1CN([C@H](C)CO)C(=O)c2c(c3ccccc3n2C)-c2ccccc2CO[C@H]1CN(C)S(=O)(=O)c1ccc(Cl)cc1,inactive
10,CCNC(=O)Nc1ccc2c(c1)C(=O)N(C)[C@H]1CC[C@H](CC(=O)Nc3ccccc3F)O[C@@H]1CO2,inactive
11,C[C@@H]1CN([C@@H](C)CO)C(=O)c2cccc(NS(C)(=O)=O)c2O[C@@H]1CN(C)C(=O)Nc1ccc2c(c1)OCO2,inactive
12,CCOc1ccc(C(=O)NC(=S)Nc2ccccc2N2CCC(C)CC2)cc1[N+](=O)[O-],inactive
13,CO[C@@H](CN(C)Cc1cc(F)ccc1F)[C@@H](C)CN([C@H](C)CO)S(=O)(=O)c1ccc(F)cc1,inactive
14,C[C@H](CO)N1C[C@H](C)[C@@H](CN(C)Cc2ccncc2)Oc2ccc(NC(=O)CCC(F)(F)F)cc2C1=O,inactive
15,C[C@@H]1CN([C@@H](C)CO)C(=O)Cc2cc(NC(=O)Nc3cccc4ccccc34)ccc2O[C@@H]1CN(C)S(=O)(=O)c1cccs1,inactive
16,CC=Cc1ccc2n(c1=O)C[C@H]1[C@H](CO)[C@@H](C(=O)N3CCc4ccccc4C3)N(C(=O)C3CC3)[C@@H]21 (mixture of isomers),inactive
17,COc1cccc(S(=O)(=O)Nc2ccc3c(c2)OC[C@H](C)NC[C@@H](C)[C@H](OC)CN(C)C3=O)c1,inactive
18,COCCNC(=O)C[C@H]1C=C[C@@H](NS(=O)(=O)c2ccc(C)cc2)[C@H](CO)O1,inactive
19,C[C@H]1CN([C@@H](C)CO)C(=O)Cc2cc(NC(=O)CCCCCC(=O)Nc3ccccc3N)ccc2O[C@H]1CN(C)Cc1ccc2c(c1)OCO2,inactive
20,C[C@@H]1CN([C@@H](C)CO)C(=O)CCCn2nncc2CO[C@@H]1CN(C)Cc1cccc(C(F)(F)F)c1,inactive
